NOMO-1 viab: NOMO-1 AML cell viability reduction, primary screen, STK33 inhibitor project, CellTiter-Glo luminescence | 37,000 tested, 7.5% active | NOMO-1 AML viability, 72 h | AID 2330, 2010 | inhibition, % (no concentration beside the values); in the data active means inhibition above about 80%; inconclusive means no clear call, values can overlap the other calls
ROS inducer: ROS inducers in U2OS cancer cells, primary screen, cell-based, H2DCF-DA fluorescence; U2OS ROS induction; 46,000 tested, 2% active; ROS induction (% of piperlongumine), % at 10 µM; AID 624156, 2012; in the data active means ROS induction above about 79%, passing the limit was not always enough; inconclusive means no clear call, values can overlap the other calls
Each line names hits and unclear results; the compound was inactive in the other large screens. Only a selection was taken, and hits are over-represented in it overall.

COC(=O)COc1cc(Cl)c(C2NC(=S)NC(c3ccccc3)=C2C(C)=O)cc1OC (stereo not drawn)	NOMO-1 viab 117.2 (no result: ROS inducer)
COc1ccc(NC(=O)Nc2ccc3c(c2)C(=O)N([C@@H](C)CO)C[C@@H](C)[C@@H](CN(C)Cc2ccc4c(c2)OCO4)O3)cc1	none
O=C(CSc1n[nH]c(-c2ccc(Cl)cc2Cl)n1)Nc1ccc(F)cc1	none
O=[N+]([O-])c1ccc(N2CCN(S(=O)(=O)c3ccc(F)cc3)CC2)cc1NCc1cccnc1	ROS inducer 136.3
Cc1sc2ncn(CC(=O)Nc3ccc(Oc4ccccc4)cc3)c(=O)c2c1C	none
Cc1ccc(S(=O)(=O)Nc2ccc3c(c2)C(=O)N([C@H](C)CO)C[C@H](C)[C@H](CN(C)Cc2ccc(C(F)(F)F)cc2)OCCCC[C@@H](C)O3)cc1	NOMO-1 viab 126
C[C@H]1CN([C@@H](C)CO)C(=O)c2cc(NC(=O)Nc3ccc(C(F)(F)F)cc3)ccc2O[C@H]1CN(C)C(=O)NC1CCCCC1	NOMO-1 viab 103.4
CCOC(=O)CSc1nc(Nc2ccccc2)c2cnc(N3CCOCC3)nc2n1	NOMO-1 viab 112, ROS inducer 150
C[C@H]1CN([C@@H](C)CO)C(=O)c2cc(NC(=O)Cc3ccccc3)ccc2O[C@@H]1CN(C)Cc1ccc(C(F)(F)F)cc1	ROS inducer inconclusive
CN(/N=C(\C#N)C(=O)C1CC1)c1ccc(Cl)cc1	none
CC1(C)CCc2cc(-c3ccn(S(=O)(=O)c4cccc(C(F)(F)F)c4)n3)ccc2O1	none
C[C@H]1CN([C@@H](C)CO)C(=O)c2cc(NC(=O)Cc3ccccc3)ccc2O[C@@H]1CN(C)C(=O)Nc1ccc(F)cc1	none
COc1ccc(S(=O)(=O)Nc2ccc3c(c2)C(=O)N([C@H](C)CO)C[C@H](C)[C@H](CN(C)C(=O)Nc2cccc4ccccc24)OCCCC[C@@H](C)O3)cc1	none
COc1ccc(S(=O)(=O)Nc2ccc3c(c2)CC(=O)N([C@H](C)CO)C[C@@H](C)[C@@H](CN(C)Cc2ccncc2)O3)cc1	none
C[C@H](CO)N1C[C@H](C)[C@H](CN(C)S(=O)(=O)c2ccc(Cl)cc2)Oc2ccc(NC(=O)Nc3ccc4c(c3)OCO4)cc2CC1=O	NOMO-1 viab 126
CC(C)NC(=O)N(C)C[C@@H]1Oc2ccc(NC(=O)Cc3ccccc3)cc2CC(=O)N([C@H](C)CO)C[C@H]1C	none
CCCC(NS(=O)(=O)c1ccc(C)cc1)C(=O)O (stereo not drawn)	none (no result: ROS inducer)
C[C@@H]1CN([C@@H](C)CO)C(=O)c2cccc(NC(=O)Nc3ccc4c(c3)OCO4)c2O[C@H]1CN(C)Cc1ccc2c(c1)OCO2	NOMO-1 viab 93.0
O=C(CS(=O)(=O)Nc1cccc(C(F)(F)F)c1)Nc1cccc(C(F)(F)F)c1	none (no result: NOMO-1 viab)
Cc1ccc(S(=O)(=O)Nc2ccc3c(c2)CC(=O)N([C@H](C)CO)C[C@@H](C)[C@H](CN(C)Cc2ccc(Cl)c(Cl)c2)O3)cc1	none
Cc1ccc2oc(C(=O)Nc3sc4c(c3C(=O)NCc3ccco3)CCC4)c(C)c2c1	NOMO-1 viab 120.3 (no result: ROS inducer)
C[C@@H]1CN([C@@H](C)CO)C(=O)c2cc(NC(=O)Cc3cn(C)c4ccccc34)ccc2O[C@H]1CN(C)Cc1ccc(Oc2ccccc2)cc1	none
C[C@@H]1CN([C@H](C)CO)C(=O)CCCn2nncc2CO[C@@H]1CN(C)Cc1ccc(Oc2ccccc2)cc1	none (no result: NOMO-1 viab)
Cc1cc(NCCO)n2c(nc3ccccc32)c1C#N	none (no result: NOMO-1 viab)
C[C@@H]1CN([C@@H](C)CO)C(=O)Cc2cc(NS(=O)(=O)c3ccc(F)cc3)ccc2O[C@@H]1CN(C)CC1CCCCC1	NOMO-1 viab inconclusive
C[C@@H]1CN([C@@H](C)CO)C(=O)c2cccc(NC(=O)NC3CCCCC3)c2O[C@H]1CN(C)CC1CCCCC1	NOMO-1 viab 102
CC1CCN(S(=O)(=O)c2ccc(NC(=O)c3ccc(C(C)(C)C)cc3)cc2)CC1	NOMO-1 viab 114
O=C(CSc1nnc(-c2cccc([N+](=O)[O-])c2)n1-c1ccccc1)Nc1ccc(F)cc1	none
C=CCSc1c2c(c(C#N)c3nc4ccccc4n13)CCC2	ROS inducer 103.0
COc1ccc(S(=O)(=O)N(C)C[C@H]2Oc3ccc(NC(=O)NC4CCCCC4)cc3CC(=O)N([C@@H](C)CO)C[C@H]2C)cc1	none
C[C@@H]1CN([C@@H](C)CO)C(=O)c2cc(NC(=O)Cc3cn(C)c4ccccc34)ccc2O[C@H]1CN(C)S(=O)(=O)c1ccc(Cl)cc1	none
CC(C)NC(=O)Nc1cccc2c1O[C@H](CN(C)Cc1ccc(C(=O)O)cc1)[C@H](C)CN([C@H](C)CO)C2=O	none
CS(=NC(=O)Nc1ccc(Cl)cc1)c1sc(Cl)c2c1C(=O)CCC2 (stereo not drawn)	NOMO-1 viab 116.1
C[C@@H]1CCCCO[C@H](CN(C)C(=O)Nc2ccc(C(F)(F)F)cc2)[C@@H](C)CN([C@H](C)CO)C(=O)c2cc(NS(=O)(=O)c3ccc(F)cc3)ccc2O1	none
Cn1ccnc1CN1CCN(Cc2nccn2C)CC1	none (no result: ROS inducer)
C[C@H](CO)N1C[C@H](C)[C@H](CN(C)Cc2ccc3c(c2)OCO3)Oc2ccc(NC(=O)Nc3ccccc3)cc2C1=O	NOMO-1 viab 93.7
C[C@@H]1CN([C@@H](C)CO)C(=O)c2cc(NC(=O)Nc3cccc4ccccc34)ccc2O[C@@H]1CN(C)CC1CCCCC1	NOMO-1 viab 118.2
CC(=O)O[C@@H]1C=C[C@@]2(C)C(C[C@@H](OC(C)=O)[C@@]3(C)C4=CC(=O)O[C@@H](c5ccoc5)[C@]4(C)CCC23)C1(C)C (stereo partly drawn)	NOMO-1 viab 106
CCOC(=O)CSc1nc(NC#N)nc(N(CC)CC)n1	none (no result: NOMO-1 viab)
C[C@@H]1CN([C@@H](C)CO)C(=O)Cc2cc(NS(=O)(=O)c3ccc(Cl)cc3)ccc2O[C@@H]1CN(C)CC1CC1	none
O=C(Oc1ccc(C2SCCS2)cc1)c1ccccc1Cl	none
Cc1nnc(SCC(=O)Nc2ccc(Cl)cc2)n1-c1ccccc1	none
C[C@H](CO)N1C[C@H](C)[C@@H](CN(C)Cc2ccc3c(c2)OCO3)Oc2ccc(NC(=O)C3CCCCC3)cc2C1=O	none
Cc1cnnc(/N=C(\N)Nc2ccc(S(=O)(=O)Nc3nc(C)ccc3C)cc2)n1	none (no result: NOMO-1 viab)
COc1ccc(CN(C)C[C@@H]2Oc3ccc(NS(C)(=O)=O)cc3C(=O)N([C@@H](C)CO)C[C@@H]2C)cc1	none
